Compound activity: PubChem, National Center for Advancing Translational Sciences (NCATS)
Only some compounds are listed: those with a hit (about 12% of all), similar ones and a draw of the others.
BAZ2B inh = inhibitors of human BAZ2B bromodomain. Q9UIF8. AlphaScreen BAZ2B-H3K14Ac peptide displacement. Potency, µM (highest dose often 114 µM), for inactives: at the highest dose activity change, negative = inhibition, usual class: inhibitors. 360,000 compounds, 4.4% hits. AID 504333; further: on the % scale 0 is the no-effect control and ±100 the full control effect; nearly all actives have a fitted effect of over 60% in size
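BAZ2B 50 nM plus b-H3(5-23)K14Ac 50 nM, PBS pH 7.4/0.01% Tween-20, 30 min RT; compound added (max 110 uM), 30 min RT; streptavidin donor/Ni-chelate acceptor beads 10 ug/mL final, 20 min dark; AlphaScreen read.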
Sfp inh = inhibitors of Bacillus subtilis Sfp phosphopantetheinyl transferase. Q9F4F7. Biochemical Sfp PPTase activity, qHTS. Potency, µM, without a hit: largest response in the series, negative = inhibition, most hits filed as inhibitors. 310,000 compounds, 3.5% hits. AID 1490;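 further: the enzyme is Sfp with the accession as filed and its product quenches rhodamine fluorescence; 0% = enzyme reaction without inhibitor and -100% = no enzyme wells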
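Step 1, compound plus 15 nM Sfp-PPTase, 15 min, room temperature. Step 2, add rhodamine-CoA (5 uM) and BHQ-2-YbbR (12.5 uM). Step 3, read 525/598 nm fluorescence at 0 and 30 min.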
TDP1 inh = blocks human tyrosyl-DNA phosphodiesterase 1 | Q9NUW8 | recombinant TDP1, AlphaScreen DNA substrate cleavage | Potency, µM (titrated, usually from 130 µM), for the others: at the top dose activity change, negative = inhibition, hits mostly inhibitors | 350,000 compounds, 0.28% hits; further: on the % scale 0 is the no-effect control and ±100 the full control effect; nearly all actives have a fitted effect of over 40% in size
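Recombinant human Tdp1 (E. coli-expressed, 1 nM final) preincubated with compounds 15 min at room temperature, then 5'-biotin/3'-phosphotyrosine-FITC DNA substrate (15 nM final) added for 5 min. AlphaScreen beads (10 ug/ml final) added 10 min; cleavage lowers signal.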
JMJD2A Tudor = blocks the human JMJD2A Tudor domain; AlphaScreen JMJD2A-Tudor / H3K4me3 peptide binding; O75164; Potency, µM (series often up to 114 µM), without a hit: top-dose activity change, negative = inhibition, hits mostly inhibitors; 390,000 compounds, 4.4% hits; AID 504339; further: on the % scale 0 is the no-effect control and ±100 the full control effect; nearly all actives have a fitted effect of over 50% in size
HP1b binding inh = blocks HP1-beta chromodomain binding to methylated histone tails; AlphaScreen HP1-beta / biotin-H3K9me3 peptide binding; Potency, µM (titrated, usually from 114 µM), inactives show top-dose activity change, negative = inhibition, usual class: inhibitors; 390,000 compounds, 0.56% hits; AID 540317; further: nearly all actives have a fitted effect of over 70% in size
Target sequence (P83916 whole entry, looked up): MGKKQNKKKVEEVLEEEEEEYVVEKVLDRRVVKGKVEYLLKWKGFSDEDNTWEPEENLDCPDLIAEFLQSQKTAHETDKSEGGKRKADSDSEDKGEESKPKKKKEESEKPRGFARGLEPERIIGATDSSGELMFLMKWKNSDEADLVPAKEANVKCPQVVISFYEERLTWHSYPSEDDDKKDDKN
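AlphaScreen: HP1-beta (50 nM) preformed 30 min with biotin-H3(1-18)K9me3 peptide (50 nM) in PBS pH 7.4, 0.01% Tween-20. Compound added for 30 min at RT, then streptavidin donor/nickel chelate acceptor beads (10 ug/mL) for 30 min.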
G9a inh = inhibitors of human histone lysine methyltransferase G9a. 350,000 compounds, 8.8% hits. Q96KQ7. Potency, µM (doses to about 102 µM), without a hit: at the highest dose activity, negative = inhibition, usual class: inhibitors. G9a H3K9 monomethylation, AlphaScreen, 2 h; further: on the % scale 0 is the no-effect control and ±100 the full control effect; nearly all actives have a fitted effect of over 75% in size
Target sequence (Q96KQ7 913-1193 limits assumed): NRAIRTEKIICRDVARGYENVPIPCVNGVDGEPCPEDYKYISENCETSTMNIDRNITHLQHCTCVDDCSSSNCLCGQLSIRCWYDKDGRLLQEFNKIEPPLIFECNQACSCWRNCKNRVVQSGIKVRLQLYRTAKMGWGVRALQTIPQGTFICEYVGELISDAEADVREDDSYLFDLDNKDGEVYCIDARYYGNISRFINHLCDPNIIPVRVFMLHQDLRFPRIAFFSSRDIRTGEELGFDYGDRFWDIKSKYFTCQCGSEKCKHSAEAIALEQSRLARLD
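Chemiluminescent proximity detection of H3K9 monomethylation, read after 10 min bead incubation in the dark. Reaction: 20 nM G9a, 500 nM biotin-H3K9 peptide, 20 uM SAM cofactor, 2 h, room temperature, following 15 min enzyme-compound preincubation.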
Starred values were filed as active, the others as inactive; ? = inconclusive; · = not tested or not shown; ! = not active in a repeat; [ ] = dose if it differs, or a comment. The call rests on the fitted dose curve; in most records, active means well fitted curve in the direction sought with a large enough effect; inconclusive means small, poorly fitted or top-dose-only effect, or another doubt; inactive means no such curve, though single readings can be large; an effect the other way counts as inactive or inconclusive. Potency means the concentration at half of the fitted maximal effect.

SMILES | BAZ2B inh | Sfp inh | TDP1 inh | JMJD2A Tudor | HP1b binding inh | G9a inh
O=C(N/N=C/c1cc(Br)c(Br)o1)c1ccc2c(c1)OCCO2 | 45µM* | 4.5µM* | 1% | 40µM* | ? | ·
O=C(CSc1ccccn1)Nc1ccc2c(c1)C(=O)c1ccccc1C2=O | 50µM* | -27% | 22µM* | 50µM* | -21% | ?
Nc1nnc(SCC(=O)Nc2sc3c(c2C(=O)c2ccccc2)CCCC3)s1 | ? | -17% | -2% | ? | ? | ?
CNc1nc(C#N)nc(Nc2ccccc2)n1 | · | · | 10% | -18% | · | ·
CC(=O)c1c2c3c(cccc3n(C)c1=O)C(=O)c1ccccc1-2 | ? | -2% | · | -27% | 48% | 18µM*
N#Cc1c(-c2ccco2)cc(-c2ccccc2)[nH]c1=O | 71µM* | ? | · | ? | 21% | ·
CN1CCN(S(=O)(=O)c2ccc(N(C)Cc3cccc(F)c3)nc2)CC1 | -16% | · | 1% | -8% | 27% | 12%[12.7 µM]
CC(C)Oc1ccc(CNC(=O)C2CCCN(S(=O)(=O)c3ccc4c(ccn4C)c3)C2)cc1 (configuration not stated) | 0% | · | 4% | -12% | 33%[57 µM] | 1%[59 µM]
Cn1c(C(=O)N2CCOCC2)cnc1Sc1ncc(C(F)(F)F)cc1Cl | ? | -8% | 4% | -4% | 22% | 3%
O=C(CCCN1C(=O)/C(=C/c2ccccc2)SC1=S)NCCCn1ccnc1 | 45µM* | 10% | 9% | ? | -9% | -23%
CC12CCC(C(=O)NCc3ccc(F)cc3)(OC1=O)C2(C)C (configuration not stated) | -3% | 13% | 0% | 2% | 24% | 9%
CC[n+]1ccccc1/C=C/c1ccc(N(C)C)cc1 | ? | -5% | 6% | ? | -1% | 28µM*
CCCc1cc(=O)[nH]c2nnc(SCC(=O)Nc3ccc(C(C)=O)cc3)n12 | -23% | · | · | -19% | 55% | -24%[0.501 µM]
COc1cc(C(C2=C(O)CC(C)(C)CC2=O)C2C(=O)CC(C)(C)CC2=O)cc(OC)c1OC (configuration not stated) | ? | 50µM* | 2% | -29%[57.1 µM] | -1% | ?
C/C(=N\Nc1cccc(Cl)c1)c1ccc(-n2ccnc2)cc1 | ? | 2% | 10% | ? | 5% | 7.9µM*
O=C(CSc1nnc2ccccn12)c1ccc2c(c1)OCCO2 | -4% | 9% | 0% | -10% | 49% | 40µM*
O=S(=O)(c1ccc(F)cc1F)N1CCN(CCO)CC1 | · | · | · | -17% | 20% | ·
Nc1c(C(=O)Nc2ccccc2)sc2ncc([N+](=O)[O-])cc12 | 3% | 19% | -4% | -28% | 10% | 4%
CCOc1ccc(NC(=S)NNc2ccnc3cc(Cl)ccc23)cc1 | ? | 20µM* | 5% | 22µM* | 11µM* | 7.1µM*
CC(Sc1nc(C2CC2)n(-c2ccccc2)n1)C(=O)c1c(N)n(C)c(=O)n(C)c1=O (configuration not stated) | 2% | 18% | 3% | -2% | 48% | 24%
c1ccc(C[C@H]2CN=C(Nc3ccccc3)N2CCCC2CCCC2)cc1 | ? | -27% | · | -30% | 26% | 45µM*
COc1ccccc1Nc1nc(C)cs1 | 79µM*! | 45µM* | 6% | -15% | -21% | 3%[2.33 µM]
COc1ccc(-c2nc(C#N)c(N3CCN(c4ccccc4)CC3)o2)cc1 | ? | -25% | 5% | ? | -24% | 8.9µM*
COc1cc(OC)c(NC(=O)c2sc3nc4n(c(=O)c3c2C)CCCC4)cc1Cl | -27% | · | 5% | -12% | 45% | ?
CC(=O)c1ccc(N2CCN(C(=O)CCc3nnc4n(C)c(=O)c5sccc5n34)CC2)cc1 | 5% | · | -3% | -17% | 29% | 12%[59 µM]
SMILES | BAZ2B inh | Sfp inh | TDP1 inh | JMJD2A Tudor | HP1b binding inh | G9a inh
Cc1ccc([N+](=O)[O-])c(N)c1 | · | · | 8% | · | · | ·
COc1ccc(N2CCN(c3oc(-c4ccc(OC)c(OC)c4)nc3C#N)CC2)cc1 | ? | ? | 3% | -8% | 7% | -32%[2.33 µM]
O=C(O)C1Cc2ccccc2CN1C(=O)c1ccccc1 (configuration not stated) | 0% | 13% | 0% | -29% | 22% | ?
COc1ccc(S(=O)(=O)N2CCOC2CNC(=O)C(=O)NCCN2CCOCC2)cc1OC (configuration not stated) | -6% | 11% | 3% | -5% | 17% | 1%
CC1(C)C/C(=N\NC(=S)Nc2ccccc2F)c2cc(O)ccc2O1 | ? | -9% | 12% | 18µM* | 7.9µM* | ?
CCCCN(Cc1ccco1)S(=O)(=O)c1csc(C(N)=O)c1 | ? | 3% | 2% | -16% | 4% | -3%
COCCOC(=O)C1=C(C)NC(SCC(=O)NC(C)(C)C)=C(C#N)C1c1ccco1 (configuration not stated) | -4% | 4% | 4% | 89µM* | 27% | -9%[59 µM]
O=C(COc1ccc(-c2nnco2)cc1)N1CCOCC1 | · | · | -2% | 0% | 24% | ·
CCC(c1n[nH]c(=S)n1-c1ccccc1)N(C)C (configuration not stated) | -23% | -8% | 0% | 32µM* | 26% | 8.9µM*
Cn1c(CNc2ccccc2O)nc2ccccc21 | ? | 45µM* | 6% | ? | 2% | 3.5µM*
COC(=O)/C(=N\Nc1ccccc1)Sc1nnc(-c2ccc(OC)cc2)n1C | -5% | -14% | 3% | ? | 24% | 5µM*
CCn1c(-c2ccccn2)nc2cc(S(=O)(=O)N(C)C)ccc21 | 14% | 3% | -10% | -13% | 8% | 50µM*
O=C(Nc1nccs1)c1cn(-c2ccccc2)nc1-c1ccncc1 | ? | 11% | 79µM* | ? | 152% | 29%
CCc1ccc(-c2nc(CS(=O)CC(=O)NCc3ccc4c(c3)OCO4)c(C)o2)cc1 (configuration not stated) | -32% | -5% | 6% | -25% | 16% | 40µM*
CCOc1ccc(N2CCCn3c2nc2c3c(=O)n(CCc3ccccc3)c(=O)n2C)cc1 | -17% | 14% | -2% | · | · | 3.2µM*
Cc1ccccc1CC1SC(N=C(N)N)=NC1=O (configuration not stated) | 3% | 8% | · | ? | 35% | -7%
CCc1ccc(NC(=S)Nc2cccc3cnccc23)cc1 | ? | 22µM* | 0% | -15% | -4% | 45µM*
O=c1c2cc(F)ccc2sn1-c1ccccc1 | 10µM* | · | 1% | 8.9µM* | 1% | 0%[0.501 µM]
O=C(COC(=O)/C=C/c1ccco1)NCc1ccc2c(c1)OCO2 | 71µM* | 0% | 50µM* | -19% | 0% | 56µM*
C1CN(CC23CC4CC(CC(C4)C2)C3)CCO1 | 4% | -5% | 4% | 0% | 31% | 7.9µM*
O=C1CCCN1C(=O)CSc1ccc2ccccc2n1 | 2% | · | 0% | 1% | 44% | -9%[12.7 µM]
